From PubChem BioAssay (Tox21)
Records with an inconclusive call do not appear. Calls of active or inactive are those of the source. Unless noted, calls follow the shape of the full dose curve.

What was measured:
[1] = qHTS assay to identify small molecule antagonists of the sonic hedgehog signaling (Shh) pathway (AID 1259369); also: nearly all actives have a fitted effect of over 45% in size
Method in brief: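 Antagonist mode: compound added to 3T3 Gli1-Luc cells followed by conditioned-medium stimulation, 24 h at 37 C, 5% CO2. Inhibition taken as loss of Gli1-driven luciferase luminescence.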

[2] = biological target: Estrogen receptor beta (Homo sapiens) (UniProt Q92731); assay: qHTS assay to identify small molecule antagonists of the estrogen receptor beta (ER-beta) signaling pathway (AID 1259378; active = well fitted inhibition curve with a large enough effect in the signal ratio in the repeat runs, not every such curve was filed as active; the % refers to the signal ratio)
Chain of Estrogen receptor beta (Homo sapiens) (Q92731 whole entry, looked up): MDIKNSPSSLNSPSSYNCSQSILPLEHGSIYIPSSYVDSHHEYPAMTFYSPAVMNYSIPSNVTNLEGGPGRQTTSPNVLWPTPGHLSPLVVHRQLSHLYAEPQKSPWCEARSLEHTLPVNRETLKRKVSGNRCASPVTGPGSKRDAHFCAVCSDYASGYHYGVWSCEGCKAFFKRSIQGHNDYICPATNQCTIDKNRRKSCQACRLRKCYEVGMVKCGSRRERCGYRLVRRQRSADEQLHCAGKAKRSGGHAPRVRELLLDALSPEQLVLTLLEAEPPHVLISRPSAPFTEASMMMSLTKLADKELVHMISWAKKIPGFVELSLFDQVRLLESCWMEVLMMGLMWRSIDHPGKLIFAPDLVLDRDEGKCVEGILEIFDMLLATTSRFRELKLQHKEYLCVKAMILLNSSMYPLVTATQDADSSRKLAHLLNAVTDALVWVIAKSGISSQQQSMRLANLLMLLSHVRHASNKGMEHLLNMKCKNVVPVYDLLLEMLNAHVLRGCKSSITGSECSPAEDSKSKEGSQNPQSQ
Method in brief: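 Antagonist mode: compounds added to beta-lactamase reporter HEK293T ER-beta-UAS cells stimulated with E2 (1nM final), 16 hr at 37C. LiveBLAzer B/G FRET substrate, 2 hours room temperature, fluorescence read-out.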

[3] = qHTS assay to identify small molecule agonists of the androgen receptor (AR) signaling pathway in the presence of an antagonist - cell viability counter screen (AID 1259379; active = well fitted curve in the direction sought with a large enough effect in the repeat runs; an effect the other way counts as inactive or inconclusive;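 also: MDA-kb2 human breast cancer cells carrying an MMTV luciferase reporter; series mostly up to about 92 µM; nearly all actives have a fitted effect of over 25% in size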)
Method in brief: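 Cytotoxicity counter-screen run in the same wells as the nilutamide-challenged (3.0 µM final) AR agonist assay in MDA-kb2 cells. Compounds tested at 15 concentrations for 16 h, 37 °C without CO2; CellTiter-Fluor fluorescence read.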

[4] = qHTS assay to identify small molecule agonists of the estrogen receptor beta (ER-beta) signaling pathway - cell viability counter screen (AID 1259380; active = well fitted curve in the direction sought with a large enough effect in the repeat runs; an effect the other way counts as inactive or inconclusive; also: nearly all actives have a fitted effect of over 30% in size)
Method in brief: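 Cell viability counter screen: CellTiter-Glo luminescence (30 min, room temperature) measured in the same wells as the beta-lactamase readout, after 16 hr compound exposure at 37C of ER-beta-bla HEK293T cells in 2% charcoal-stripped FBS medium.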

[5] = qHTS assay to identify small molecule antagonists of the estrogen receptor beta (ER-beta) signaling pathway - cell viability counter screen (AID 1259382; active = well fitted curve in the direction sought with a large enough effect in the repeat runs; an effect the other way counts as inactive or inconclusive;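 also: HEK293T cells carrying ER-beta-UAS-bla reporter stimulated with estradiol; series mostly up to about 92 µM; nearly all actives have a fitted effect of over 55% in size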)
Method in brief: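 Cytotoxicity was measured in the same wells by CellTiter-Glo luminescence after 30 min at room temperature. Cells were ER-beta-bla HEK293T in charcoal-stripped serum, given compound together with 1 nM E2 and incubated 16 h at 37C.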

[6] = biological target: Estrogen receptor (Homo sapiens) (UniProt P03372); assay: qHTS assay to identify small molecule agonists of the estrogen receptor alpha (ER-alpha) signaling pathway in the presence of an antagonist (AID 1259383); also: top concentration of the series differs between compounds; nearly all actives have a fitted effect of over 15% in size
Chain of Estrogen receptor (Homo sapiens) (P03372 whole entry, looked up): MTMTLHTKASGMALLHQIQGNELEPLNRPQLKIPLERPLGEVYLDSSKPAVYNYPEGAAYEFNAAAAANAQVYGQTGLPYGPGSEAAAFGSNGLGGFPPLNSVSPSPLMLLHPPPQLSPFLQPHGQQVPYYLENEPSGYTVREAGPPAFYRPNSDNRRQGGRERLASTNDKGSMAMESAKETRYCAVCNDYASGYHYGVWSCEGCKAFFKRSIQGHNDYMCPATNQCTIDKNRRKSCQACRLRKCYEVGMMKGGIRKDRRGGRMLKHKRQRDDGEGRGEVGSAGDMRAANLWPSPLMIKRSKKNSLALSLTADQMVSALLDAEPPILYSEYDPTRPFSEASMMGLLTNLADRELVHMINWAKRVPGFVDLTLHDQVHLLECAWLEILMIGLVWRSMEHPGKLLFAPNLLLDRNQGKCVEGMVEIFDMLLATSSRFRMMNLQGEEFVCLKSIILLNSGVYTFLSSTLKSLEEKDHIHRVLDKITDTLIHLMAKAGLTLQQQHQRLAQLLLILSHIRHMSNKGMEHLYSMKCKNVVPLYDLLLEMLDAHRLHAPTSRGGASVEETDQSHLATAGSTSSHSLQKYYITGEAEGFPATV
Method in brief: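 Agonist-mode confirmation run in the presence of 10.0nM (final) ICI-182,780 antagonist. The reporter was ERE-driven luciferase in VM7Luc4E2 cells, grown in charcoal-stripped serum. Cells were exposed to 15-concentration compound series for 22hr, then ONE-Glo luminescence was read.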

[7] = qHTS assay to identify small molecule agonists or antagonists of the thyroid stimulating hormone receptor (TSHR) signaling pathway - wild type cell line counter screen (AID 1259384)
Method in brief: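 Counter screen in untransfected Hek293: compounds (15-point titration, triplicate) plus phosphodiesterase inhibitor Ro20-1724 added after 18 h plating; 30 min RT. Intracellular cAMP via competitive d2/cryptate immunoassay, 1 h incubation.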

[8] = biological target: Thyrotropin receptor (Homo sapiens) (UniProt P16473); assay: qHTS assay to identify small molecule antagonists of the thyroid stimulating hormone receptor (TSHR) signaling pathway (AID 1259385); also: nearly all actives have a fitted effect of over 20% in size; also: potency is read from the fitted curve at half-maximal effect
Chain of Thyrotropin receptor (Homo sapiens) (P16473 whole entry, looked up): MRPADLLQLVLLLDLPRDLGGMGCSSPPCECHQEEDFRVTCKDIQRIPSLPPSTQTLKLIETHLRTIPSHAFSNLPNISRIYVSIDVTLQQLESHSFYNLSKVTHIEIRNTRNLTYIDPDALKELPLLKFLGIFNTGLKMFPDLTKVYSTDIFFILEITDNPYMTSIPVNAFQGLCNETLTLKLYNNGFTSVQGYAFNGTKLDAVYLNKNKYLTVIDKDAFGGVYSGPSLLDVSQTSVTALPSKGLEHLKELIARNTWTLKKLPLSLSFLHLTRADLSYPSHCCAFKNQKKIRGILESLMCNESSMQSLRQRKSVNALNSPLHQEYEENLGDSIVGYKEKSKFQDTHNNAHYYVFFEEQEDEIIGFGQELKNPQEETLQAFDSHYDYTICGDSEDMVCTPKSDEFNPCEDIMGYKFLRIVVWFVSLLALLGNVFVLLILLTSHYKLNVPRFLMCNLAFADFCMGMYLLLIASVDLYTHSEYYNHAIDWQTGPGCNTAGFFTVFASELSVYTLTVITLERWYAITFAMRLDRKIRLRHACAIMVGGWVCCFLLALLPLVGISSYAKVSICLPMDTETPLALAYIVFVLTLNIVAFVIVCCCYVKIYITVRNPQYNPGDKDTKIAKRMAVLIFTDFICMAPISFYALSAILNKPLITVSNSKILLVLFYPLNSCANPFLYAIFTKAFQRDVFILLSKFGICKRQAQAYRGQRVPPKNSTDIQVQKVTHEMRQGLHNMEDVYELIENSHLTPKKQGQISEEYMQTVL
Method in brief: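 Antagonist mode: compound-treated TSHR-expressing HEK293 cells were stimulated with 1.5 ng/mL TSH (final) in presence of Ro20-1724 for 30 min at RT. HTRF cAMP detection after 1 h; each compound tested at 15 concentrations, triplicate.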

[9] = qHTS assay to identify small molecule agonists of the estrogen receptor alpha (ER-alpha) signaling pathway in the presence of an antagonist - cell viability counter screen (AID 1259386; active = well fitted curve in the direction sought with a large enough effect in the repeat runs; an effect the other way counts as inactive or inconclusive; also: series mostly up to about 92 µM; nearly all actives have a fitted effect of over 30% in size)
Method in brief: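 Compounds tested at 15 concentrations for 22 h at 37C alongside 10.0nM (final) ICI-182,780 antagonist, in VM7Luc4E2 cells grown in phenol red-free, charcoal-stripped medium. Viability read by CellTiter-Fluor fluorescence after 1 h reagent incubation.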

[10] = biological target: Progesterone receptor (Homo sapiens) (UniProt P06401); assay: qHTS assay to identify small molecule agonists of the progesterone receptor (PR) signaling pathway (AID 1346784); also: nearly all actives have a fitted effect of over 30% in size
Chain of Progesterone receptor (Homo sapiens) (P06401 whole entry, looked up): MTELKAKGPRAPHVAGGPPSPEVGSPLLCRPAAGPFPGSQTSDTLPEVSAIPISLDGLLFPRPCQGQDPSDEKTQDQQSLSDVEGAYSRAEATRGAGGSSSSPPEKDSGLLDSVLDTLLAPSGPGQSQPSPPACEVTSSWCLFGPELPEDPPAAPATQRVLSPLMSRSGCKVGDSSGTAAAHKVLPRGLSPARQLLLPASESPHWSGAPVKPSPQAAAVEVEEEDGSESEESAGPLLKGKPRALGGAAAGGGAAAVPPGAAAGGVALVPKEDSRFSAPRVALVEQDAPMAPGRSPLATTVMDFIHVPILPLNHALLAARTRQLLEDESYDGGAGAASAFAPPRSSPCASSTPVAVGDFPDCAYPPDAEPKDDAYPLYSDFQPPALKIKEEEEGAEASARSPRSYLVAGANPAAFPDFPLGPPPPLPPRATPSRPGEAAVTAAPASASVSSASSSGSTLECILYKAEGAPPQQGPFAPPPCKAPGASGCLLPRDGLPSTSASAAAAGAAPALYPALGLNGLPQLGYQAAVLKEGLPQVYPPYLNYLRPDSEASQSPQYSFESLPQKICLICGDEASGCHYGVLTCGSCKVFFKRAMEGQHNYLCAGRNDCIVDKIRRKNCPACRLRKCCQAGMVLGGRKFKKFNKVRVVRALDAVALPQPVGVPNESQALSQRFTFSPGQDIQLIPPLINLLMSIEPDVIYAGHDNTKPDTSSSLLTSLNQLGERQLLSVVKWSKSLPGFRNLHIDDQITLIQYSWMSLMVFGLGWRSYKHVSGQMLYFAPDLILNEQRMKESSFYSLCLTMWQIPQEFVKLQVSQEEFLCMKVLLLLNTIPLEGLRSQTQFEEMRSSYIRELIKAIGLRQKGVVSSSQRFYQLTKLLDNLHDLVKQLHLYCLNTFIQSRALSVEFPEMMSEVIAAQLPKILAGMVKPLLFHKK
Method in brief: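 Agonist qHTS: compounds pinned onto 3,000 PR-UAS-bla HEK 293T cells per well in charcoal-stripped serum medium, 16hr at 37C, then beta-lactamase activity measured by LiveBLAzer FRET fluorescence after 2 hours at room temperature.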

[11] = biological target: Progesterone receptor (Homo sapiens) (UniProt P06401); assay: qHTS assay to identify small molecule antagonists of the progesterone receptor (PR) signaling pathway (AID 1346795; active = well fitted inhibition curve with a large enough effect in the signal ratio in the repeat runs, not every such curve was filed as active; the % refers to the signal ratio; also: potency is read from the fitted curve at half-maximal effect)
Method in brief: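 Antagonist mode with agonist R5020 at 1 nM final and 16 hr incubation at 37C. Reporter was beta-lactamase driven by UAS in HEK293T (PR-UAS-bla), 2% charcoal-stripped serum; signal from LiveBLAzer FRET substrate, 2 hr at room temperature.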

[12] = qHTS assay to identify small molecule antagonists of the TGF-beta/Smad signaling pathway - cell viability counter screen (AID 1346824; active = well fitted curve in the direction sought with a large enough effect in the repeat runs; an effect the other way counts as inactive or inconclusive; also: nearly all actives have a fitted effect of over 50% in size)
Method in brief: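 Cytotoxicity counter-screen run in the same wells as the beta-lactamase Smad reporter read: CellTiter-Glo luminescence after 30 min at room temperature. HEK 293T SBE-bla cells had 5 hr compound exposure at 37 C with TGF-beta1 (0.25 ng/mL stock).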

[13] = qHTS assay to identify small molecule agonists of the TGF-beta/Smad signaling pathway - cell viability counter screen (AID 1346829; active = well fitted curve in the direction sought with a large enough effect in the repeat runs; an effect the other way counts as inactive or inconclusive; also: top concentration of the series differs between compounds; nearly all actives have a fitted effect of over 45% in size)
Method in brief: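 Same-well cytotoxicity: CellTiter-Glo added after the 2 hr room-temperature beta-lactamase substrate step, luminescence measured 30 min later; cells had 5 hr of compound at 37 C.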

[14] = qHTS assay to identify small molecule agonists of the TGF-beta/Smad signaling pathway (AID 1346859; active = well fitted activation curve with a large enough effect in the signal ratio in the repeat runs, not every such curve was filed as active; the % refers to the signal ratio; also: series mostly up to about 77 µM)
Method in brief: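 Fluorescence (ex 405 nm; em 460 and 530 nm) was read 2 h after LiveBLAzer FRET substrate at RT. The preceding compound treatment of overnight-plated SBE-bla HEK293T cells lasted 5 h at 37 C.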

[15] = biological target: Thyrotropin-releasing hormone receptor (Homo sapiens) (UniProt P34981); assay: qHTS assay to identify small molecule antagonists of the thyrotropin-releasing hormone receptor (TRHR) signaling pathway (AID 1346877; active = well fitted inhibition curve with a large enough effect in the repeat runs, not every such curve was filed as active; also: series mostly up to about 51 µM)
Chain of Thyrotropin-releasing hormone receptor (Homo sapiens) (P34981 whole entry, looked up): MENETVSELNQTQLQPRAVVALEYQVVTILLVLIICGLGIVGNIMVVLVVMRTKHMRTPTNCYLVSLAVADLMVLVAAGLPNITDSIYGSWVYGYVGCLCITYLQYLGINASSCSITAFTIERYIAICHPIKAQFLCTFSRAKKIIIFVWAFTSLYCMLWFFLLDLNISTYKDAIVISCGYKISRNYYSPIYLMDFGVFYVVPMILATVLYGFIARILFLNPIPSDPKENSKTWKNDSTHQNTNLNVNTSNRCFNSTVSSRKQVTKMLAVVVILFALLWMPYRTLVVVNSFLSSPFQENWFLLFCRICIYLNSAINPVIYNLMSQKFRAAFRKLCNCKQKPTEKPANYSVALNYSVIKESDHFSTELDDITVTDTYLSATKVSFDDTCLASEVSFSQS
Method in brief: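 Antagonist mode: after a 5 min room-temperature compound exposure, cells were stimulated with 1 nM (final) TRH. Dye-loaded TRHR-HEK293 cells were used, and calcium-dependent fluorescence was followed for 3 min, with 15-point titrations run in triplicate.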

[16] = biological target: Thyrotropin-releasing hormone receptor (Homo sapiens) (UniProt P34981); assay: qHTS assay to identify small molecule agonists of the thyrotropin-releasing hormone receptor (TRHR) signaling pathway (AID 1346891); also: series mostly up to about 58 µM
Method in brief: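 Agonist-mode intracellular calcium readout: kinetic fluorescence over 3 min at 1 s intervals after compound addition to TRHR-HEK293 cells (18 h seeded, 2 h dye-loaded at 37 C). Fifteen concentrations, triplicates.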

[17] = biological target: Androgen receptor (Homo sapiens) (UniProt P10275); assay: qHTS assay to identify small molecule agonists of the androgen receptor (AR) signaling pathway in the presence of an antagonist (AID 1259381); also: nearly all actives have a fitted effect of over 15% in size
Chain of Androgen receptor (Homo sapiens) (P10275 whole entry, looked up): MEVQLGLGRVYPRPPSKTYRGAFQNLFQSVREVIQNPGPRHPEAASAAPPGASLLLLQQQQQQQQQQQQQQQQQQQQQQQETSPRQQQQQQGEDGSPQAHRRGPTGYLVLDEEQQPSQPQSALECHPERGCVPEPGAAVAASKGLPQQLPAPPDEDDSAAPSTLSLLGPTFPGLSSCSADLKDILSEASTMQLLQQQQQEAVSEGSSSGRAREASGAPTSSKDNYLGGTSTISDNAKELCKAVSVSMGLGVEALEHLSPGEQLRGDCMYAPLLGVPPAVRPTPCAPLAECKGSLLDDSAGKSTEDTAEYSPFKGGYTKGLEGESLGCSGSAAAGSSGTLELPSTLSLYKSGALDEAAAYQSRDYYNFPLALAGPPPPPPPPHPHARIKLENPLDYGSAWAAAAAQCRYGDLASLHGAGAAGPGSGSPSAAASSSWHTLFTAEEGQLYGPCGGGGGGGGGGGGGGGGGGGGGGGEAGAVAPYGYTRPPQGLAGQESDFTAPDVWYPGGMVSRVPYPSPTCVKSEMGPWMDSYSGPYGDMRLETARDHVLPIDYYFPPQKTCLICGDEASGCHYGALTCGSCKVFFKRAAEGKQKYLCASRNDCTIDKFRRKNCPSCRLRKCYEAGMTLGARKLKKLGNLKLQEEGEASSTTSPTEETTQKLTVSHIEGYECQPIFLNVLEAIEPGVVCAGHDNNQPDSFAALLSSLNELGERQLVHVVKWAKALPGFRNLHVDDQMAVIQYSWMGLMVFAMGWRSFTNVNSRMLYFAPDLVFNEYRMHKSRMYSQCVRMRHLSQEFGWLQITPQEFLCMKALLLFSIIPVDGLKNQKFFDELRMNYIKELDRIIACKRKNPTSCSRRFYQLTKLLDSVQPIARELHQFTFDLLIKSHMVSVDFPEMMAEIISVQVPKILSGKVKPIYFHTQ
Method in brief: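 Agonist-mode confirmation run against 3.0 uM final nilutamide: compounds titrated at 15 concentrations onto MDA-kb2 MMTV-luciferase reporter cells. Luminescence measured with ONE-Glo following 16 hr incubation, 37C, 0% CO2.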

[18] = qHTS assay to identify small molecule antagonists of the progesterone receptor (PR) signaling pathway - cell viability counter screen (AID 1346798; active = well fitted curve in the direction sought with a large enough effect in the repeat runs; an effect the other way counts as inactive or inconclusive; also: series mostly up to about 92 µM; nearly all actives have a fitted effect of over 50% in size)
Method in brief: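 Cytotoxicity read as CellTiter-Glo luminescence (30 min, room temperature) in the same wells as the beta-lactamase readout. HEK293T PR-UAS-bla cells in charcoal-stripped 2% FBS received compound and R5020, then 16 h at 37C, 5% CO2.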

[19] = qHTS assay to identify small molecule agonists of the progesterone receptor (PR) signaling pathway - cell viability counter screen (AID 1346799); also: nearly all actives have a fitted effect of over 45% in size
Method in brief: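 Cytotoxicity measured by CellTiter-Glo luminescence (30 min, RT) in the same wells as the PR beta-lactamase agonist read. Those HEK293T cells had 16 h compound treatment at 37 C in 2% charcoal-stripped FBS medium.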
% is scaled to controls: 0 for no effect and ±100 for the full control effect.

COP(=S)(OC)Oc1c(Cl)cc(C)cc1Cl
active: Potency [8] 54.5 µM | Potency [11] 27.3 µM
inactive: Potency [1] | Potency [2] | Potency [3] | Potency [4] | Potency [5] | Potency [6] | Potency [7] | Potency [9] | Potency [10] | Potency [12] | outcome [13] | outcome [14] | outcome [15] | outcome [16]

COP(N)(=S)Oc1ccccc1C(=O)OC(C)C (configuration not stated)
inactive: Potency [1] | Potency [3] | Potency [4] | Potency [17] | Potency [5] | Potency [6] | Potency [7] | Potency [8] | Potency [9] | Potency [10] | Potency [18] | Potency [19] | outcome [13] | outcome [14]

NC(=O)O
inactive: Potency [1] | Potency [3] | Potency [4] | Potency [5] | Potency [6] | Potency [7] | Potency [8] | Potency [9] | Potency [10] | Potency [11] | Potency [18] | Potency [19] | Potency [12] | outcome [13] | outcome [14] | outcome [15] | outcome [16]

ClC(Br)Br
inactive: Potency [1] | Potency [2] | Potency [3] | Potency [4] | Potency [5] | Potency [6] | Potency [7] | Potency [8] | Potency [9] | Potency [10] | Potency [11] | Potency [18] | Potency [19] | Potency [12] | outcome [13] | outcome [14] | outcome [15] | outcome [16]

Cc1ncsc1CCCl
inactive: Potency [1] | Potency [2] | Potency [3] | Potency [4] | Potency [5] | Potency [6] | Potency [7] | Potency [8] | Potency [9] | Potency [10] | Potency [11] | Potency [18] | Potency [19] | Potency [12] | outcome [13] | outcome [14] | outcome [15] | outcome [16]

CC1=C(C(=O)O)N2C(=O)[C@@H](N)[C@H]2SC1
inactive: activity change, negative = inhibition [1] -0.41% [at 19 µM] | activity, negative = inhibition [2] 20.1% [at 19 µM] | activity change, negative = cytotoxicity [3] -2.71% [at 19 µM] | activation [17] -0.0648% [at 19 µM] | activity change, negative = cytotoxicity [5] 15.3% [at 19 µM] | activation [6] 0.456% [at 19 µM] | cAMP activity change [7] 2.64% [at 18.9 µM, active compounds read high] | activity change, negative = inhibition [8] 2.26% [at 19 µM] | activity change, negative = cytotoxicity [9] 2.04% [at 19 µM] | activation [10] -0.285% [at 19 µM] | activity change, negative = inhibition [11] 1.39% [at 18.9 µM] | activity change, negative = cytotoxicity [18] 11.2% [at 18.9 µM] | activity change, negative = cytotoxicity [19] 0.398% [at 19 µM] | viability change, negative = cytotoxic [12] 0.38% [at 15.8 µM] | activity change, negative = cytotoxicity [13] 8.87% [at 15.8 µM] | activation [14] 3.18% [at 15.8 µM] | activity, negative = inhibition [15] -1.01% [at 10.5 µM] | activation [16] -0.183% [at 11.8 µM]

C=CC1CC=CCC1 (configuration not stated)
inactive: Potency [1] | Potency [2] | Potency [3] | Potency [4] | Potency [5] | Potency [6] | Potency [7] | Potency [8] | Potency [10] | Potency [11] | Potency [19] | Potency [12] | outcome [13] | outcome [14] | outcome [15] | outcome [16]

CC1=NNC(=O)N(/N=C/c2cccnc2)C1
inactive: Potency [1] | Potency [2] | Potency [3] | Potency [4] | Potency [7] | Potency [8] | Potency [9] | Potency [10] | Potency [18] | Potency [19] | Potency [12] | outcome [13] | outcome [14] | outcome [15] | outcome [16]
